Screening data from PubChem.
RORgamma inh: inhibitors of mouse ROR gamma transcriptional activity; Drosophila S2 Gal4-RORgamma UAS-luciferase reporter, 20 h; P51450; Potency, µM (series often up to 53.6 µM), inactives show at the top dose activity change, negative = inhibition, usual class: inhibitors; 310,000 tested, 5.4% active; note: nearly all actives have a fitted effect of over 60% in size
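A Gal4/UAS one-hybrid system in insect cells: metallothionein-promoter Gal4–ROR gamma fusion plus Photinus luciferase reporter. Copper sulfate 700 uM final, 20 hr ambient incubation, luminescent detection after 10 min with reagent.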
NPSR antagonist: blocks cAMP signaling of the human neuropeptide S receptor; Q6W5P4; CHO-NPSR cells, cAMP TR-FRET, antagonist mode; Potency, µM (titrated, usually from 38.3 µM), without a hit: at the highest dose activity change, negative = inhibition, actives largely listed as inhibitors; 220,000 tested, 1% active; note: nearly all actives have a fitted effect of over 50% in size
Target sequence (Q6W5P4 whole entry, looked up): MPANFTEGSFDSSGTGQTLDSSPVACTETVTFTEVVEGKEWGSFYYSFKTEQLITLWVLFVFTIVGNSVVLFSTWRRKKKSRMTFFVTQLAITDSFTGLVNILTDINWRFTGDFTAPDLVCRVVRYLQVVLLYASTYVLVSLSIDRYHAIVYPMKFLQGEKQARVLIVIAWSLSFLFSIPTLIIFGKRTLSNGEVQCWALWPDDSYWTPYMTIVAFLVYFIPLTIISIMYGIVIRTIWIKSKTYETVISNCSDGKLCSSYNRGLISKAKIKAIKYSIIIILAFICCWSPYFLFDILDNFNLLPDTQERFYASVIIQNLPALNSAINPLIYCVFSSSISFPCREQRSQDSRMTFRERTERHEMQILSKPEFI
VP16 counter: inhibits Gal4-VP16 luciferase reporter, ROR gamma counter-screen; Drosophila S2 Gal4-VP16 UAS-luciferase, luminescence, 20 h; Potency, µM (highest dose often 53.6 µM), for inactives: at the highest dose activity, negative = inhibition, most hits filed as inhibitors; 310,000 tested, 3.5% active;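 note: Gal4-VP16 expression switched on by copper sulfate through the metallothionein promoter; nearly all actives have a fitted effect of over 50% in size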
B2AR arrestin: recruits beta-arrestin to the human beta2-adrenergic receptor; P07550; beta-arrestin recruitment to beta2AR, cell-based reporter; Potency, µM (top dose mostly 46.1 µM), inactives show top-dose activation, actives largely listed as activators; 330,000 tested, 0.02% active; AID 492947;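 note: 0% = DMSO controls and full agonism = EC100 isoproterenol or metaproterenol; nearly all actives have a fitted effect of over 65% in size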
The depositor's hits bear a star; [ ] = remark or other dose. A selection: hits, their analogues and other compounds. The true share with any hit is near 5.7%. Calls come from the whole dose curve; as a rule, active = well fitted curve in the direction sought with a large enough effect; inconclusive = small, poorly fitted or top-dose-only effect, or another doubt; inactive = no such curve, though single readings can be large; an effect the other way counts as inactive or inconclusive. Unless noted, % is set by controls: 0 for no effect and ±100 for the full control effect; potency is the fitted concentration of half-maximal effect.

How did O=C(CNc1ccc(Br)cc1)Nc1ccc(S(=O)(=O)N2CCCC2)cc1 do in these assays?
B2AR arrestin: 0.4%

Results for CCCCCCCC/C=C/CCCCCCCC(=O)NCCOP(=O)(O)O ?
RORgamma inh: -10.8%; VP16 counter: -8.4%

What do the screens show for `CCCn1c(COc2ccccc2)nc2ccccc21`?
RORgamma inh: 12.6µM*; VP16 counter: 0.1%; B2AR arrestin: -0.9%

Results for CCN=c1scc(C)n1/N=C/c1ccc(O)c(O)c1O ?
RORgamma inh: 3.55µM*; NPSR antagonist: -24.5%[46.1 µM]; VP16 counter: inconclusive; B2AR arrestin: 0.4%

How did Cn1c(CCc2nc3ccccc3[nH]2)nnc1SCC#N do in these assays?
RORgamma inh: 14.1µM*; NPSR antagonist: 35.6%; VP16 counter: inconclusive; B2AR arrestin: 0.0%

How did Cc1cccc2c1-c1sc(C(=O)N3CCCCC3)cc1CO2 do in these assays?
RORgamma inh: 10µM*; VP16 counter: inconclusive; B2AR arrestin: -0.2%

Results for Cc1ccc2c(Cl)c(C(=O)Nc3cc(C)on3)sc2c1 ?
RORgamma inh: 26.5%; NPSR antagonist: inconclusive; VP16 counter: inconclusive; B2AR arrestin: 0.0%

Results for Oc1c(I)cc(I)c2cccnc12 ?
RORgamma inh: 2.51µM*; NPSR antagonist: -4.7%; VP16 counter: 4.47µM*; B2AR arrestin: -0.1%

What do the screens show for `O=C(/C=C/c1ccccc1Br)c1ccc2c(c1)OCO2`?
RORgamma inh: -79.8%; VP16 counter: inconclusive; B2AR arrestin: -1.0%

What do the screens show for `CC1CCC(NC(=O)C2c3ccccc3C(=O)N2Cc2cccs2)CC1` (centres undefined)?
RORgamma inh: 17.8%; NPSR antagonist: 4.0%; VP16 counter: inconclusive; B2AR arrestin: -0.3%

How did Clc1ccc(C2=NNC(=NCC3CCCO3)SC2)cc1 (centres undefined) do in these assays?
RORgamma inh: inconclusive; NPSR antagonist: 5.8%; VP16 counter: inconclusive; B2AR arrestin: 9.3%

How did N#CC1=C(N)C(C#N)(C#N)C(c2cccnc2)C2CC(c3ccccc3)CC=C12 (centres undefined) do in these assays?
RORgamma inh: 11.2µM*; NPSR antagonist: -2.0%[46.1 µM]; VP16 counter: 17.8µM*; B2AR arrestin: -0.9%

Results for Cc1ccc(-c2nnnn2-c2ccc(C)cc2)cc1 ?
RORgamma inh: 0.6%; NPSR antagonist: -12.9%; VP16 counter: 5.1%[10 µM]; B2AR arrestin: -0.9%

How did CC(=O)OC[C@@H]1O[C@H](CCO/N=C(\C)CCN2CCc3nc(-c4ccccc4)c(-c4ccccc4)cc3C2)C=C[C@@H]1OC(C)=O do in these assays?
RORgamma inh: -9.3%[10 µM]; VP16 counter: 5.1%[10 µM]

How did Cc1ccc(-c2sc(C(=O)NN)c(C)c2C#N)cc1 do in these assays?
RORgamma inh: 4.47µM*; NPSR antagonist: 4.3%; VP16 counter: 7.08µM*; B2AR arrestin: -0.3%

What do the screens show for `Cn1cccc1/C=C1\SC(=S)N(NC(=O)c2ccc(F)cc2)C1=O`?
RORgamma inh: 30.3%; NPSR antagonist: 33.3%; VP16 counter: 15.8µM*; B2AR arrestin: 0.0%

Results for CCC(C)c1ccc(NC(=S)N2CCN(C(=O)C3CCCO3)CC2)cc1 (centres undefined) ?
RORgamma inh: 4.9%; VP16 counter: -3.8%; B2AR arrestin: -0.4%

Results for COc1ccc(/C=N/n2c(-c3ccc(C)cc3)n[nH]c2=S)cc1OC ?
RORgamma inh: 3.16µM*; NPSR antagonist: -53.4%; VP16 counter: -12.2%; B2AR arrestin: 6.8%

How did S=C(Nc1ccccn1)c1ccccn1 do in these assays?
RORgamma inh: 7.08µM*; NPSR antagonist: 2µM*; VP16 counter: 3.16µM*; B2AR arrestin: inconclusive

Results for N=C1S/C(=C\c2ccco2)C(=O)N1c1ccc2c(c1)OCO2 ?
RORgamma inh: 19.0%; NPSR antagonist: -12.8%; VP16 counter: inconclusive; B2AR arrestin: 0.4%

Results for CCN(CC)C(=O)c1cc([N+](=O)[O-])cc2c1-c1ccc([N+](=O)[O-])cc1C2=C(C#N)C#N ?
RORgamma inh: inconclusive; NPSR antagonist: 14.9%[7.67 µM]; VP16 counter: 20µM*; B2AR arrestin: 0.4%

What do the screens show for `Cc1sc2ncnc(N3CCC(C(=O)NNC(=O)COc4cccc(C(F)(F)F)c4)CC3)c2c1C`?
B2AR arrestin: -0.6%

What do the screens show for `Nc1nc(-c2ccccn2)nc(N)c1Cc1c(F)cccc1Cl`?
RORgamma inh: 2.82µM*; NPSR antagonist: 0.0%; VP16 counter: 11.2µM*; B2AR arrestin: -1.1%

How did O=C1NCCN1c1ncc([N+](=O)[O-])s1 do in these assays?
RORgamma inh: -3.7%[16.9 µM]; VP16 counter: 1.3%[17 µM]; B2AR arrestin: 0.0%

Results for CC1CCCCC1NC(=O)C1CCC(CNc2c(N3CCCCC3)c(=O)c2=O)CC1 (centres undefined) ?
RORgamma inh: 0.3%; NPSR antagonist: 9.7%; VP16 counter: 0.5%; B2AR arrestin: -0.2%

How did CN(Cc1nc2ccccc2n1C)c1ccccc1 do in these assays?
RORgamma inh: 11.2µM*; VP16 counter: inconclusive; B2AR arrestin: -0.3%

Results for COc1ccc(-n2c(N)c(-c3nc4ccccc4n3C)sc2=S)cc1 ?
RORgamma inh: 6.31µM*; NPSR antagonist: -14.1%[46.1 µM]; VP16 counter: -13.1%; B2AR arrestin: 0.0%

How did Cc1c(NC(=O)c2cccc(NC(=O)Cc3ccc(F)cc3)c2)c(=O)n(-c2ccccc2)n1C do in these assays?
B2AR arrestin: -0.3%

Results for COc1cc(/C=N/NC(=O)c2cccnc2)ccc1OCC(=O)Nc1c(C)cc(C)cc1C ?
RORgamma inh: -4.1%; NPSR antagonist: 0.6%; VP16 counter: -5.6%; B2AR arrestin: -1.6%

Results for CCN(CC)CCNC(=O)CNC(=O)c1nn(-c2ccc(OC)cc2OC)c(=O)c2ccccc12 ?
RORgamma inh: -7.9%; VP16 counter: -1.6%; B2AR arrestin: 0.3%

What do the screens show for `CC(Nc1ncnc2ccccc12)c1ccccc1` (centres undefined)?
RORgamma inh: inconclusive; VP16 counter: 2.82µM*; B2AR arrestin: -0.2%

How did CCC/C=C1/CCCOC(C(=O)NCC2CC2)(C(F)(F)F)C1 (centres undefined) do in these assays?
RORgamma inh: -12.1%; VP16 counter: 6.3%

What do the screens show for `COC(=O)c1cc(Br)c(N)cc1OC`?
RORgamma inh: 11.5%; NPSR antagonist: 20.5%; VP16 counter: -1.9%; B2AR arrestin: 0.4%

Results for CN1CCN(C(=S)NC(=O)c2ccc(Br)cc2)CC1 ?
RORgamma inh: 0.891µM*; NPSR antagonist: inconclusive; VP16 counter: 1.12µM*; B2AR arrestin: inconclusive

What do the screens show for `COc1cc2oc(=O)cc(-c3ccc(-c4ccc(CO)cc4)cc3)c2c(OC)c1OC`?
RORgamma inh: 16.2%; VP16 counter: -3.6%; B2AR arrestin: -0.2%

How did Cc1ccc(O)c(N=CC2=C(O)c3ccccc3C2=O)c1 do in these assays?
RORgamma inh: 3.98µM*; NPSR antagonist: inconclusive; VP16 counter: 7.08µM*; B2AR arrestin: -0.7%

How did C[C@]12CCC(=O)C=C1CC[C@@H]1C2[C@@H](O)C[C@@]2(C)[C@H]1CC[C@]2(O)C(=O)CO (some centres undefined) do in these assays?
RORgamma inh: 8.6%; NPSR antagonist: -3.8%[46.1 µM]; VP16 counter: 5.0%

Results for Brc1ccc2nc3c(n2c1)CCCC3 ?
RORgamma inh: 12.6µM*; NPSR antagonist: 15.3%[46.1 µM]; VP16 counter: inconclusive; B2AR arrestin: -1.0%

Results for O=C(CCN1CCc2ccccc2C(c2ccccc2)C1)c1ccc2c(c1)OCCO2 (centres undefined) ?
RORgamma inh: 4.47µM*; NPSR antagonist: inconclusive; VP16 counter: 3.55µM*; B2AR arrestin: -0.2%
